As a reminder, the AC50 is the concentration giving half of the maximal activity seen.

The nature of test [1]: ATG_E_Box_CIS: Attagene CIS-FACTORIAL HepG2 Assay for human Enhancer Box (E-box) (AID 2282936). The conditions noted are these: HepG2 E-box cis-reporter transcription, actives raise or lower the signal. An outline of the steps:
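E-box-driven reporter transcripts measured in transiently transfected HepG2 after 24 h exposure: RNA reverse-transcribed, PCR-amplified, fluorescently labelled, digested and resolved by capillary electrophoresis. Gain or loss relative to DMSO.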

The nature of test [2]: ATG_M_61_CIS: Attagene CIS-FACTORIAL HepG2 Assay for M61 Transcription Factor (Internal Marker) (AID 2282937). The conditions noted are these: HepG2 Attagene CIS-FACTORIAL M61 internal marker reporter; actives raise or lower the signal. Summed up:
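Multiplexed reporter mRNA assay, HepG2 human hepatoma cells, 24 h treatment. Signal: FAM-labelled, HpaI-digested RT-PCR fragments by CE. Fit: bidirectional, baseline DMSO.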

Test [3] can be described thus: ATG_M_19_CIS: Attagene CIS-FACTORIAL HepG2 Assay for M19 Transcription Factor (Internal Marker) (AID 2282939). To be noted: HepG2 Attagene CIS-FACTORIAL M19 internal marker reporter; actives raise or lower the signal. Summed up:
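Internal marker readout, fitted in both directions against DMSO, from HepG2 cells carrying transfected cis-element reporter constructs; RT-PCR and capillary electrophoresis of reporter mRNA after 24 h exposure.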

The nature of test [4]: ATG_Ets_CIS: Attagene CIS-FACTORIAL HepG2 Assay for human Erythroblast Transformation Specific (ETS) (AID 2282941). The conditions noted are these: HepG2 ETS cis-reporter transcription, actives raise or lower the signal. An outline of the steps:
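Bidirectional fit versus DMSO of reporter mRNA signal, detected by RT-PCR and capillary electrophoresis in HepG2 cells transiently transfected with cis-element reporters and dosed 24 h.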

For test [5], the target named is Hepatocyte nuclear factor 3-beta (Homo sapiens) (UniProt Q9Y261). Briefly: ATG_FoxA2_CIS: Attagene CIS-FACTORIAL HepG2 Assay for human Forkhead box A2 (FOXA2) (AID 2282942). The conditions noted are these: HepG2 cis-reporter transcription factor activity, 24 h; actives raise or lower the signal. An outline of the steps: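 Multiplexed cis-element reporter assay in transiently transfected HepG2. Twenty-four hours post-dosing, RNA was reverse-transcribed, amplified, FAM-labelled, HpaI-digested and separated by CE. Activity gain or loss relative to DMSO.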
Sequence of Hepatocyte nuclear factor 3-beta (Homo sapiens) (Q9Y261 whole entry, looked up): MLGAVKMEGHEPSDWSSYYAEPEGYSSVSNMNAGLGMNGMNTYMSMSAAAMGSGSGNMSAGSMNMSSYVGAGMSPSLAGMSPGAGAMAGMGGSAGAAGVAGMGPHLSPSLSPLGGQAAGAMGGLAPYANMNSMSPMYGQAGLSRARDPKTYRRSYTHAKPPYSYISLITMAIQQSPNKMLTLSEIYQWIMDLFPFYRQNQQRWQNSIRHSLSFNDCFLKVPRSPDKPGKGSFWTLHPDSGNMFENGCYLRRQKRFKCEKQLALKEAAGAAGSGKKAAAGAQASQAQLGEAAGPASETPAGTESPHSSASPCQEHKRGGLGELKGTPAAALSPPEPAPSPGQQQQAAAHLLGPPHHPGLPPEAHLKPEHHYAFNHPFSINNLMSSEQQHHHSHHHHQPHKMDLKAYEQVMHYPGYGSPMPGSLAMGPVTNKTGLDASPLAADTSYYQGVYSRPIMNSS

Test [6] can be described thus: ATG_FoxO_CIS: Attagene CIS-FACTORIAL HepG2 Assay for human Forkhead box O (FoxO) (AID 2282943). To be noted: HepG2 Attagene cis-reporter, FoxO element, mRNA; actives raise or lower the signal. An outline of the steps:
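Endogenous transcription factor activity read from multiplexed cis-promoter reporter transcripts in transiently transfected HepG2, 24 h after dosing. Reporter RNA measured via RT-PCR plus capillary electrophoresis of FAM-labeled products; gain or loss relative to DMSO.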

Test [7] is described as follows: ATG_GATA_CIS: Attagene CIS-FACTORIAL HepG2 Assay for human GATA Binding Protein (AID 2282944). To be noted: HepG2 GATA cis-element reporter, Attagene multiplex mRNA; actives raise or lower the signal. Summed up:
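Reporter transcripts from a GATA cis-regulated unit, among multiplexed reporters in transfected HepG2 cells, were measured by RT-PCR with capillary electrophoresis after 24 h dosing. Induction or loss scored relative to DMSO.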

A short description of test [8]: ATG_GLI_CIS: Attagene CIS-FACTORIAL HepG2 Assay for human Zinc Finger Protein GLI1 (AID 2282945). The conditions noted are these: HepG2, Attagene cis-factorial reporter mRNA, GLI element; actives raise or lower the signal. Summed up:
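Bidirectional curve fits relative to DMSO, using reporter mRNA levels from RT-PCR plus capillary electrophoresis. Cells were HepG2 transiently carrying cis-regulated reporter constructs, harvested 24 h after dosing.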

A short description of test [9]: ATG_ERE_CIS: Attagene CIS-FACTORIAL HepG2 Assay for Estrogen Response Element (ERE) (AID 2282940). To be noted: HepG2 ERE cis-reporter, Attagene RNA transcript; actives raise or lower the signal. An outline of the steps: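 After 24 h compound treatment, RNA from transfected HepG2 cells was reverse-transcribed, reporter cDNA PCR-amplified, FAM-labelled, HpaI-cut and resolved by capillary electrophoresis. ERE-driven cis reporter transcripts reflect endogenous factors; gain or loss scored against DMSO.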

The structures appear in SMILES notation. Calls of active or inactive are those of the source. The calls were made as follows: active = hit-call score of the fitted dose curve at least 0.9, where 1 is the maximum; inactive = score below 0.9.

In the case of `Oc1ccc2c(c1)-c1ccccc1C2`, the AC50 in [1] was 157 µM (active). The compound was called inactive in test [2], in test [3], in test [4], in test [5], in test [6] and in [7]. Also, the call in test [8] was inactive.

As for `CCCCCCCCCCCCCCCO`, the result in test [1], in test [2], in [4], in test [5], in [7] and in [8] was inactive. The AC50 in test [6] is 175 µM (active).

As for `CCCCC(CC)COC(=O)c1ccc(C(=O)OCC(CC)CCCC)cc1` (stereo unspecified), the result in test [1], in test [2], in test [4], in test [5], in test [6] and in [7] was inactive. The result in test [8] was inactive.

As for `O=C(CCCCCCCCc1cccnc1)N1CCC(C=C(c2ccccc2)c2ccccc2)CC1`, the outcome in test [1], in [4], in test [5], in test [6], in test [7] and in test [8] was inactive. The AC50 in test [2] is 59.8 µM (active).

Regarding `CC(C)=CCC/C(C)=C\CO`, the result in [1], in [2], in test [4], in [5], in test [6] and in test [7] was inactive. The compound was classed as inactive in test [8].

Take `C1N2CN3CN1CN(C2)C3`: the outcome in test [1], in [2], in test [4], in test [5], in test [6] and in test [7] was inactive. In test [8], the compound was called inactive.

In the case of `Cn1c(=O)cc(Oc2ccc(F)cc2F)c2cnc(NCC(C)(C)O)nc21`, the result in test [1], in [2], in [9], in [4], in [5] and in [6] was inactive. Further, the compound was called inactive in [7] and in [8].

Consider `C1=CCCC=CCCC=CCC1`, for which, in test [1], the AC50 is 76.6 µM (active). Besides, the outcome in test [2], in [3], in test [4], in [5], in [6] and in test [7] was inactive. In addition, the call in [8] was inactive.

On to `CC(C)(O)c1coc(S(=O)(=O)NC(=O)Nc2c3c(cc4c2CCC4)CCC3)c1`, for which the outcome in test [1], in test [2], in test [4], in test [5], in test [6] and in test [7] was inactive. Moreover, in [8], the compound was classed as inactive.

As for `CN(C)c1ccc(Cc2ccc(N(C)C)cc2)cc1`, the AC50 in [1] is 31.1 µM (active). Moreover, the compound was called inactive in [2], in test [4], in test [5], in [6], in [7] and in test [8].

As to `CCC(C)(C)C(=O)O[C@H]1C[C@@H](C)C=C2C=C[C@H](C)[C@H](CC[C@@H]3C[C@@H](O)CC(=O)O3)[C@H]21`, the outcome in [1], in [2], in test [4], in test [5], in test [6] and in test [7] was inactive. The outcome in test [8] was inactive. Moreover, the AC50 in test [9] is 6.94 µM (active).

As to `CC/C(=C\C(=N/O)C(N)=O)C(C)[N+](=O)[O-]` (stereo unspecified), the result in test [1], in [2], in test [9], in test [4], in test [5] and in test [6] was inactive. For the same compound, the compound was called inactive in test [7] and in test [8].

Take `Cn1c(=O)c2c(ncn2C)n(C)c1=O`: the result in [1], in test [2], in [4], in test [5], in test [6] and in [7] was inactive. Further, in [8], the compound was classed as inactive.

For the compound `CC(C)CC(C)(O)C#CC(C)(O)CC(C)C` (stereo unspecified), the result in test [1], in [2], in [4], in [5], in test [6] and in test [7] was inactive. In addition, the result in [8] was inactive.

`CC(=O)OCCC(C)C`: the result in test [1], in [2], in test [4], in test [5], in [6] and in [7] was inactive. Also, the compound was classed as inactive in [8].

With `CC(C)CCO`, the outcome in test [1], in test [2], in test [9], in test [4], in [5] and in [6] was inactive. Moreover, the call in test [7] and in test [8] was inactive.

Regarding `CNS(=O)(=O)c1cc(C(=O)N2CCC(CCN3C4CCC3CC(n3c(C)nc5ccccc53)C4)(c3cccc(F)c3)CC2)c(Cl)cc1F` (stereo unspecified), the result in [1], in [2], in test [3], in test [4], in [5] and in test [6] was inactive. The compound was called inactive in test [7] and in test [8].

Take `O=C1CCC(N2C(=O)c3ccccc3C2=O)C(=O)N1` (stereo unspecified): the outcome in test [1], in test [2], in [4], in test [5], in test [6] and in test [7] was inactive. In addition, the call in test [8] was inactive.

Regarding `CCOCCOCCOCCO`, the result in test [1], in [2], in test [3], in test [4], in [5] and in [6] was inactive. The compound was classed as inactive in [7] and in test [8].

For `Nc1cccc(N)c1`, the outcome in test [1], in test [2], in test [3], in test [4], in [5] and in test [6] was inactive. The call in test [7] and in [8] was inactive.

For the compound `CCCCCCCCCCCCc1ccccc1`, the result in test [1], in test [2], in test [3], in [4], in [5] and in [6] was inactive. The result in test [7] and in [8] was inactive.

As for `CCOC(=O)COc1ccc2c(c1)CC(NCC(O)c1cccc(Cl)c1)CC2` (stereo unspecified), the result in test [1], in [2], in test [9], in [4], in test [5] and in [6] was inactive. Also, the call in test [7] and in test [8] was inactive.

For `NC(=O)NO`, the result in [1], in test [2], in [4], in test [5], in [6] and in [7] was inactive. In addition, in [8], the compound was called inactive.

As to `CC(O)CN(CCN(CC(C)O)CC(C)O)CC(C)O` (stereo unspecified), the outcome in [1], in test [2], in test [4], in test [5], in test [6] and in [7] was inactive. Further, the result in test [8] was inactive.

As to `Cc1c(-c2cccnc2)c2ccccc2n1CCCCC(=O)O`, the result in test [1], in [2], in test [4], in [5], in test [6] and in test [7] was inactive. Also, the compound was called inactive in [8].

The record behind these values is PubChem BioAssay (EPA / NIEHS).
